Experimental data as given in PubChem BioAssay (NCATS).
Records with an inconclusive call do not appear. Entries that show only a call come without a potency. Calls of active or inactive are those of the source. Unless noted, calls come from the whole dose curve; as a rule, active = well fitted curve in the direction sought with a large enough effect; inconclusive = small, poorly fitted or top-dose-only effect, or another doubt; inactive = no such curve, though single readings can be large; an effect the other way counts as inactive or inconclusive.

How the values were obtained:
[1] = molecular target: Calcium and integrin-binding protein 1 (Homo sapiens) (UniProt Q99828); experiment: Primary qHTS for Identification of Calcium Integrin Binding Protein 1 (CIB1) Competitor (AID 1508620);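 note: GST tagged CIB1 binding a fluorescein labelled alphaIIb integrin peptide tracer; top concentration of the series differs between compounds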
Chain of Calcium and integrin-binding protein 1 (Homo sapiens) (Q99828 whole entry, looked up): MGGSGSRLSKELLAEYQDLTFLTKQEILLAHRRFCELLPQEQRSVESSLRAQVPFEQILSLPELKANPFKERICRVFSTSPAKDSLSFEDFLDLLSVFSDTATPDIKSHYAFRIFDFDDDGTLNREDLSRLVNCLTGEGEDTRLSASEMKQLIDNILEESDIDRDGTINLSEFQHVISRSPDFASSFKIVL
Procedure, shortened: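 Fluorescence polarization competition: GST-tagged CIB1 (1 uM final) preincubated with compound 15 min at room temperature, then FITC-labelled alphaIIb peptide (100 nM final) added. After 15 min at room temperature, polarization read at Ex 480/Em 540.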

[2] = molecular target: Cytochrome P450 2D6 (Homo sapiens) (UniProt P10635); experiment: Cytochrome P450 family 2 subfamily D member 6 (CYP2D6) small molecule antagonists: luciferase biochemical (cell-free) qHTS assay (AID 1645840; active = well fitted curve in the direction sought with a large enough effect in the repeat runs; an effect the other way counts as inactive or inconclusive; note: nearly all actives have a fitted effect of over 55% in size; note: potency is the fitted concentration of half-maximal effect)
Chain of Cytochrome P450 2D6 (Homo sapiens) (P10635 whole entry, looked up): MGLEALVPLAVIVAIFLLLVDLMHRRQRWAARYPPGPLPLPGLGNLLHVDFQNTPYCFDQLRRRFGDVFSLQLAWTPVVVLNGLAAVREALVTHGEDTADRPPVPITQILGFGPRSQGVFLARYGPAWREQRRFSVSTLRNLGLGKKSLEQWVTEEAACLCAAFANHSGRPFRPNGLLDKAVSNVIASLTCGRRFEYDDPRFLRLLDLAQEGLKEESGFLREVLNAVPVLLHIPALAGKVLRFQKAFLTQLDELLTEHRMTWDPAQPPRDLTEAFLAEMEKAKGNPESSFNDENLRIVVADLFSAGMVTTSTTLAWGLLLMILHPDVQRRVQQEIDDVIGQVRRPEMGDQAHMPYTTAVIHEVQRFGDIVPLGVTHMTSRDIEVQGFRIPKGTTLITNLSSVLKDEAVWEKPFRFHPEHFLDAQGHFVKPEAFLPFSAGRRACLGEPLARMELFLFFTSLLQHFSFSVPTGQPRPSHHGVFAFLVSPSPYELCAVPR
Procedure, shortened: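 P450-Glo CYP2D6 system: proluciferin substrate converted by enzyme to luciferin, read by luminescence proportional to activity. Enzyme-substrate mix with compound 10 min at room temperature, then NADPH regeneration 1 h before detection reagent.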

Structure (SMILES) | Potency [1] | Potency [2]
CCn1c2ccccc2c2cc(Nc3ccnc(NCCCN4CCOCC4)n3)ccc21 | inactive | inactive
N#Cc1cccc(C(=O)Nc2cc(-c3ccccc3)nn2-c2ccccc2)c1 | inactive | inactive
CCNC1(C(N)=O)CCN(c2ncnc3c2nc(-c2ccccc2Cl)n3-c2ccc(Cl)cc2)CC1 | inactive | 16.9 µM (active)
COC(=O)c1ccc(N2CCN(C)CC2)c(NC(=O)c2cccc(OC)c2)c1 | inactive | 6.01 µM (active)
CC(C)Oc1ccc(-c2cnc3c(-c4ccnc5ccccc45)cnn3c2)cc1 | inactive | inactive
CCO[C@H]1CN(C2CCC(O)(c3ccc4c(c3)OCO4)CC2)C[C@@H]1NC(=O)CNC(=O)c1cccc(C(F)(F)F)c1 (some centres not stated) | inactive | 3.38 µM (active)
CCC(C)CNCC(=O)N1CCc2sccc2C1COc1cccc(C)c1 (configuration not stated) | inactive | 0.0952 µM (active)
COC(=O)c1cc(Br)cnc1N1CCC(NC2CCCCC2)C(O)C1 (configuration not stated) | inactive | 0.019 µM (active)
Cn1cc(-c2ccc(F)c(C(F)(F)F)c2)nc1C1CCN(c2ncnc3[nH]ncc23)CC1 | inactive | inactive
CN(C)C(=O)Nc1cc(-c2ccccc2)ccc1N(C)C | inactive | inactive
CCN1C(C)(C)CC(Oc2ccc(C(=O)Nc3ccc(NC(=O)Nc4cc(C(C)(C)C)on4)cc3)nc2)CC1(C)C | inactive | 19 µM (active)
C[C@H]1CO[C@@H]2Cn3cc(C(=O)NCc4ccc(F)cc4F)c(=O)c(O)c3C(=O)N12 | inactive | inactive
Cc1nc(-c2cn3c(n2)-c2ccc(-c4cnn(C(C)(C)C(N)=O)c4)cc2OCC3)n(C(C)C)n1 | inactive | inactive
O=S(=O)(N[C@H]1CCCC[C@@H]1N1CCOCC1)c1ccc(Cl)cc1 | inactive | 5.35 µM (active)
CS(=O)(=O)Nc1ccc2oc3c(OC(F)F)ccc(C(=O)Nc4c(Cl)cncc4Cl)c3c2c1 | inactive | 12 µM (active)
CNCCCC1(c2ccccc2)OC(C)(C)c2ccccc21 (configuration not stated) | inactive | 6.74 µM (active)
CN(C)CCN(Cc1ccc(-c2ccc(CNCCc3ccccc3)cc2)cc1)C(=O)CCC1CCCC1 | inactive | 0.601 µM (active)
CC(C)(N)c1ncc(-c2ccc(OC(F)(F)F)cc2)[nH]1 | inactive | 23.9 µM (active)
CCC(C)CNCC(=O)N1CCC2SC=CC2C1COc1cccc(C)c1 (configuration not stated) | inactive | 0.0756 µM (active)
CNc1cccc(CCOc2ccc3c(c2)CN(CC(F)(F)F)C(=O)[C@H](CC(=O)O)C3)n1 | inactive | inactive
COc1ccccc1N1CCN(c2ncnc3n[nH]c(Br)c23)CC1 | inactive | inactive
Cc1cccc(-c2[nH]ncc2-c2ccnc3ccccc23)n1 | inactive | inactive
CCCCc1ccc(NS(=O)(=O)c2ccc(F)cc2)cc1 | inactive | 9.52 µM (active)
COc1cc2c(cc1-c1c(C)noc1C)ncc1[nH]c(=O)n(C(C)c3ccccn3)c12 (configuration not stated) | inactive | inactive
CC(C)(C[C@@](O)(Cc1cc2ccncc2[nH]1)C(F)(F)F)c1cc(F)ccc1O | inactive | 0.134 µM (active)
O=C(NCCCc1ccccc1)C1CCC(CNS(=O)(=O)c2cccc3nsnc23)CC1 (configuration not stated) | inactive | 10.7 µM (active)

Structure (SMILES) | Potency [1] | Potency [2]
Cc1cc2c(N3CCCC3)nc(N3CCCC3)nc2n1C | inactive | 3.01 µM (active)
CC#CCn1c(N2CCCC(N)C2)nc2c1c(=O)n(Cc1nc(C)c3ccccc3n1)c(=O)n2C (configuration not stated) | inactive | inactive
O=C(OC1CN2CCC1CC2)N1CCc2ccccc2C1c1ccccc1 (configuration not stated) | inactive | 19 µM (active)
CCc1ccc(-c2nc(CSCC(=O)NCCc3ccccc3)c(C)o2)cc1 | inactive | 15.1 µM (active)
CC(C)n1nc(C#Cc2ccccc2)c2c(N)ncnc21 | inactive | 19 µM (active)
CCNC(=O)c1noc(-c2cc(Cl)c(O)cc2O)c1-c1ccc(OC)cc1 | inactive | 26.8 µM (active)
COc1ccc(CCCN2CCC(COC(c3ccccc3)c3ccccc3)CC2)cc1 | inactive | 0.0535 µM (active)
Cn1nc(-c2ccc(C(F)(F)F)cc2)nc2c(=O)n(C)c(=O)nc1-2 | inactive | 0.239 µM (active)
O=C(Nc1ccc(Cl)cc1)c1ccccc1NCc1ccncc1 | inactive | 0.169 µM (active)
Cc1ccc(NC(=O)C(C)C)cc1C1CCN(Cc2ccc(Oc3ccc(F)c(F)c3)cc2)CC1 | inactive | 5.35 µM (active)
COc1cc(CCc2cc(NC(=O)c3ccc(N4CC(C)NC(C)C4)cc3)n[nH]2)cc(OC)c1 (configuration not stated) | inactive | 12 µM (active)
COc1ccc(S(=O)(=O)N2CCC[C@H]2C(=O)Nc2cc(C)cc(C)c2)cc1 | inactive | inactive
Cc1c(C2=CCN(C(=O)N(C)C(C)C)CC2)nnn1-c1cccnc1F | inactive | inactive
CCCNCCc1ccc(NS(=O)(=O)c2ccc(OC(F)(F)F)cc2)cc1 | inactive | 1.34 µM (active)
Cn1c(SCC(=O)N2CCC[C@H]2C(=O)Nc2ccccc2-c2ccccc2)nc2ccccc21 | inactive | 16.9 µM (active)
O=C(CSc1nc2ccccc2c(=O)n1-c1ccccc1)Nc1ccc2c(c1)CCC2 | inactive | inactive
FC(F)(F)c1ccc(/C=C/c2nc(COc3ccc(CCCCn4ccnn4)cc3)co2)cc1 | inactive | inactive
O=C(Nc1nc2ccc([N+](=O)[O-])cc2s1)C1CCCCC1 | inactive | 1.9 µM (active)
Cc1c(C(=O)NCc2cccnc2)nn(-c2ccc(Cl)cc2Cl)c1-c1ccc(Cl)cc1 | inactive | 0.213 µM (active)
O=C(Nc1ccccc1)c1ccc(Nc2nnc(-c3ccc(O)cc3)c3ccccc23)cc1 | inactive | inactive
O=C(NCCN1CCC(n2c(=O)[nH]c3ccccc32)CC1)c1ccc2ccccc2c1 | inactive | 12 µM (active)
COc1ccccc1-c1ccc(-c2cn(C(=O)N3CCCCC3Cc3ccccc3)nn2)cc1 (configuration not stated) | inactive | inactive
c1cc(NC2CCNCC2)nc(-c2cnc3ccccn23)c1 | inactive | 15.1 µM (active)
Clc1ccc(Nc2nc3ccccc3c3nc(C4CCCCC4)[nH]c23)cc1Cl | inactive | inactive
O=C1C(Cc2ccc(O)cc2)N2C(=O)CCN(C(=O)NCc3ccccc3)C2CN1Cc1cccc2ccccc12 (configuration not stated) | inactive | 1.07 µM (active)
CCN(CC)CCCS(=O)(=O)N[C@H](CCc1ccccc1)c1nc(Cc2ccc(Br)cc2)no1 | inactive | 6.01 µM (active)

Structure (SMILES) | Potency [1] | Potency [2]
COc1ccc(C#Cc2ccc(C(=O)N3CCC[C@@H](O)C3)c(F)c2)cc1 | inactive | inactive
CC[C@@H](Nc1c(Nc2cccc(C(=O)N(C)C)c2O)c(=O)c1=O)c1cc(C(C)C)co1 | inactive | 16.9 µM (active)
CCN1CCN(Cc2ccc(C(=O)Nc3ccc(C)c(Oc4ccc5c(c4)CC(=O)N5)c3)cc2C(F)(F)F)CC1 | inactive | 16.9 µM (active)
CCC(CC)C(c1ccc(Nc2nc3ccccc3s2)cc1)n1cncn1 (configuration not stated) | inactive | 2.39 µM (active)
N#Cc1cnc2c(Cl)cc(NCc3cn(CCN4CCCCCC4)nn3)cc2c1Nc1ccc(F)c(Cl)c1 | inactive | 0.849 µM (active)
O=C(Nc1cc(C(F)(F)F)cc(C(F)(F)F)c1)c1cnc(Cl)nc1C(F)(F)F | inactive | 19 µM (active)
CCCc1cc(C)n(C)c(=O)c1CN(C)C(=O)c1cc(-c2ccc(N3CCN(C(C)C)CC3)nc2)cc2c1cnn2C(C)C | inactive | inactive
CC(C)S(=O)(=O)Nc1ccc(F)c(C(=O)c2c[nH]c3ncc(-c4cccnc4)cc23)c1F | inactive | 5.35 µM (active)
Fc1ccc(-c2cncc(CN3CCN(c4cccc5c4OCCO5)CC3)c2)cc1 | inactive | 9.52 µM (active)
Cc1csc2c(N[C@@H](C)CN3CCN(S(=O)(=O)c4ccc(Cl)c(Cl)c4)CC3)ncnc12 | inactive | 0.425 µM (active)
COc1ccc(-c2csc(NC(=O)[C@H]3CCCCN3S(=O)(=O)c3ccc(C)cc3)n2)cc1 | inactive | inactive
O=C(Nc1ccc(C(O)(C(F)(F)F)C(F)(F)F)cc1)c1ccc(C(F)(F)F)cc1 | inactive | 19 µM (active)
Cc1[nH]c(/C=C2\C(=O)Nc3ccc(F)cc32)c(C)c1C(=O)NCCN1CCCC1 | inactive | inactive
CCOC(=O)c1cnn(-c2ccccc2)c1NC(=O)c1cc2nc(-c3ccco3)cc(C(F)(F)Cl)n2n1 | inactive | inactive
Cc1csc(N(C(=O)CSc2ccc(-c3ccccc3)nn2)C2CC2)n1 | inactive | inactive
COc1cc(NC(=O)c2cc(C3CC3)on2)c(OC)cc1Cl | inactive | 2.39 µM (active)
C[C@H]1[C@H](/C=C/c2ccc(-c3ccccc3C#N)cn2)[C@@H]2[C@@H](C)OC(=O)[C@@H]2C[C@@H]1C | inactive | inactive
COc1ccc(NC(=O)c2ccc(-c3ccc(-c4nnc(C)o4)cc3C)cc2)cc1N1CCN(C)CC1 | inactive | 30.1 µM (active)
COC(=O)C(Cc1ccc(OCCn2c(=O)sc3cc(C(=O)c4ccccc4)ccc32)cc1)C(=O)OC | inactive | inactive
CC(C)(C)Oc1ccc(OCC2Cc3ccccc3CN2C(=O)c2cccc3ccccc23)cc1 (configuration not stated) | inactive | inactive
CC(C)(C)Sc1c(CC(C)(C)C(=O)O)n(Cc2ccc(Cl)cc2)c2ccc(OCc3ccc4ccccc4n3)cc12 | inactive | inactive
O=C(c1ccc(OC(F)F)c(C#Cc2ccccn2)c1)N1Cc2cccnc2C1 | inactive | 21.3 µM (active)
O=C(c1ccc(Cl)cc1)N1CCN(c2ccnc3cc(Cl)ccc23)CC1 | inactive | 8.49 µM (active)
O=C(Nc1ccc(Cl)cc1)C1CCCN(C(=O)c2cccc(-c3ccco3)c2)C1 (configuration not stated) | inactive | 13.5 µM (active)
